Most compounds without a hit are left out; they make up all but 8.1% or so of the library.
ELG1 repair inh = qHTS screen for small molecules that inhibit ELG1-dependent DNA repair in human embryonic kidney (HEK293T) cells expressing luciferase-tagged ELG1 | Potency, µM (doses to about 46.1 µM), for inactives: at the highest dose activity change, negative = inhibition, most hits filed as inhibitors | HEK293T ELG1-luciferase reporter, luminescence, 16 h; DNA damage induced by 5-fluorouridine | 330,000 tested, 2.3% active; further: on the % scale 0 is the no-effect control and ±100 the full control effect; nearly all actives have a fitted effect of over 55% in size
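HEK293T cells expressing luciferase-tagged ELG1 (2,000/well) received 5-Fluorouridine plus compound or DMSO for 16 hr at 37 °C. Luciferase was read by ONE-Glo luminescence after 30 min at room temperature.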
MCF10A rerep = A quantitative high throughput screen for small molecules that induce DNA re-replication in MCF 10a normal breast cells | Potency, µM (highest dose often 46.1 µM), without a hit: at the highest dose activity, positive = re-replication, hits mostly activators | 350,000 tested, 2.9% active | MCF 10A DNA re-replication, Hoechst nuclear intensity, 48 h; further: % of control where 0% means no effect; nearly all actives have a fitted effect of over 50% in size
SW480 rereplic = A quantitative high throughput screen for small molecules that induce DNA re-replication in SW480 colon adenocarcinoma cells | SW480 DNA re-replication, Hoechst DNA content imaging, 48 h | 340,000 tested, 1.8% active | Potency, µM (highest dose often 46.1 µM), for the others: at the highest dose re-replication activation, usual class: activators; further: % of control where 0% means no effect; nearly all actives have a fitted effect of over 55% in size
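250 cells/well; 23 nL cpd via pin tool; 48 hr, 37 C, 5% CO2; Hoechst 40 min; imager read of total nuclear intensity, ex 405/em 500-530 nm.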
KB-V1 cytotox = qHTS assay for MDR1-selective chemotherapeutics: Primary screen using the drug-selected MDR subline cells KB-V1 | KB-V1 MDR cells viability, CellTiter-Glo, 72 h | Potency, µM (highest dose often 46.1 µM), usual class: cytotoxic | 400,000 tested, 3.4% active | AID 1347076, 2019; further: on the % scale 0 is the no-effect control and ±100 the full control effect; nearly all actives have a fitted effect of over 60% in size
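KB-V1, DMEM (no phenol red) + 10% FBS; cpd pin-transferred, titration series; 72 h, 37 degrees C; CellTiter-Glo, luminescence. Data normalized, curve-fit.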
KB-3-1 tox = qHTS assay for MDR1-selective chemotherapeutics: Primary screen using the parental adenocarcinoma cell KB-3-1 | 400,000 tested, 1.4% active | KB-3-1 viability, CellTiter-Glo ATP luminescence, 72 h | Potency, µM (doses to about 46.1 µM), most hits filed as cytotoxic | AID 1347075, 2019; further: on the % scale 0 is the no-effect control and ±100 the full control effect; nearly all actives have a fitted effect of over 60% in size
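Here the drug-naive KB-3-1 line serves as comparator for MDR sub-line selectivity; cells received compound titrations, 72 h at 37 °C, then CellTiter-Glo readout.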
An asterisk follows results filed as active; i = inactive; ? = inconclusive; nt = no result given; [ ] = dose if it differs, or a comment. The call rests on the fitted dose curve; in most records, active means well fitted curve in the direction sought with a large enough effect; inconclusive means small, poorly fitted or top-dose-only effect, or another doubt; inactive means no such curve, though single readings can be large; an effect the other way counts as inactive or inconclusive. Potency means the concentration at half of the fitted maximal effect.

SMILES | ELG1 repair inh | MCF10A rerep | SW480 rereplic | KB-V1 cytotox | KB-3-1 tox
O=c1c2cc(N3CCOCC3)ccc2[nH]c(=S)n1CCCN1CCCC1 | ? | 0% | 4% | ? | i
CCCC(=O)NC(c1ccc(Cl)cc1)c1ccc2cccnc2c1O (configuration not stated) | ? | ? | 2.9µM* | ? | ?
O=C(NCc1ccccc1)c1ccc(NC(=O)C2CCC2)cc1 | nt | ? | 2% | i | i
Cc1cccc(-n2c(O)c(C=NCCCN3CCOCC3)c3ccccc3c2=O)c1 | ? | 7% | -7% | i | i
N#Cc1ccc(OCc2nnc(SCC(=O)c3ccccc3)n2-c2ccccc2)cc1 | 15µM* | ? | -3% | i | i
COc1cc(-c2nc(-c3ccc4c(c3)-c3ccccc3S4(=O)=O)c(-c3ccccc3)[nH]2)cc(OC)c1O | 4.6µM* | ? | 17% | ? | ?
O=C(Nc1cccc(Cl)c1)Nc1ccnc(-c2cccnc2)n1 | ? | -1% | 7% | i | i
COc1ccccc1-c1cc(C(=O)Nc2c(C)nn(Cc3ccc(Cl)cc3)c2C)no1 | nt | nt | nt | i | ?
COC(=O)c1[nH]c2cccc(OC)c2c1NC(=O)CCN1CCN(c2cccc(Cl)c2)CC1 | 18µM* | nt | nt | nt | nt
Cc1c(Cc2ccccc2)c(NCCN(C)C)n2c(nc3ccccc32)c1C#N | ? | 23µM* | 29µM* | ? | i
CN1CCc2c(sc3c2C(=O)NC(c2ccc(-c4ccc(Cl)cc4)o2)N3)C1 (configuration not stated) | ? | 23µM* | ? | i | i
NNc1nccc(Nc2ccccc2C(=O)O)n1 | 13% | -4% | -1% | i | i
N#CC(c1ccccc1)C1CCN(Cc2ccccc2)CC1 (configuration not stated) | -5% | 13% | -1% | 21µM* | i
CCOC(=O)Cc1csc(NC(=O)Cc2ccccc2)n1 | 2% | 7% | -6% | ? | i
Cc1ccc(CNC(=O)C2(NC(=O)Nc3ccc(C)cc3)CCCCC2)cc1 | -6% | -3% | 16µM* | ? | i
CCOc1ccc2nc(C)cc(Nc3cccc([N+](=O)[O-])c3)c2c1 | -3% | 18µM* | ? | 15µM* | i
c1ccc2oc(C3=NNC(=NC4CC4)SC3)cc2c1 | ? | 12µM* | ? | i | 9.2µM*
COc1ccccc1-c1nc(SCC(=O)NCc2ccc(C)cc2)c2c(=O)n(C)c(=O)n(C)c2n1 | nt | nt | nt | ? | i
COc1ccc2c(c1)c(=O)c(C(=O)c1ccccc1)cn2Cc1ccc(C)cc1 | ? | ? | ? | 18µM* | ?
CCCCNC(=O)c1cn(CC)c2cc(N3CCN(C)CC3)c(F)cc2c1=O | -15% | -1% | -10% | i | i
CC(=O)Nc1ccc(NC(=O)C2CC(=O)Nc3nc4ccccc4n32)cc1 (configuration not stated) | 0% | -17% | -7% | i | i
COC(=O)[C@]12CCCCC=C1N(CCc1ccc(OC)c(OC)c1)C(=O)[C@H](CC(=O)NCc1ccc(OC)c(OC)c1)C2 | nt | nt | nt | i | i

Screening results (PubChem)
